Only some compounds are listed: those with a hit (about 10% of all), similar ones and a draw of the others.
JMJD2A Tudor inh – inhibitors of human JMJD2A Tudor domain; AlphaScreen JMJD2A-Tudor / H3K4me3 peptide binding; O75164; Potency, µM (series often up to 114 µM), usual class: inhibitors; hit rate 4.4% among 390,000; further: nearly all actives have a fitted effect of over 50% in size
G9a block – G9a (human) methyltransferase inhibition; AID 504332; Potency, µM (doses to about 102 µM), most hits filed as inhibitors; hit rate 8.8% among 350,000; G9a H3K9 monomethylation, AlphaScreen, 2 h; further: nearly all actives have a fitted effect of over 75% in size
Target sequence (Q96KQ7 913-1193 limits assumed): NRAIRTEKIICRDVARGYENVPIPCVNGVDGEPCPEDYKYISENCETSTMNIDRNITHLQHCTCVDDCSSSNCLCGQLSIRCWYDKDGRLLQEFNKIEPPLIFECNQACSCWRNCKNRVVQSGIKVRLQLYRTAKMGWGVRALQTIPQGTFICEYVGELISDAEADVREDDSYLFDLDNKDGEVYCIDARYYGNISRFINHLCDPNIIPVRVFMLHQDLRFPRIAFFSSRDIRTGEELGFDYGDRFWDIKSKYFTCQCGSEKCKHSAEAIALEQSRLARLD
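Enzyme 20 nM + cpd, 15 min RT; add b-H3K9 pep 500 nM / SAM 20 uM; 2 h RT; anti-H3K9me1 Ab 0.5 ug/mL + SA donor / anti-rabbit acceptor beads 20 ug/mL each, 10 min; AlphaScreen read.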
CtBP-E1A inh – CtBP/E1A binding inhibition; activity change, % (no concentration beside the values); AlphaScreen GST-E1A/His-CtBP binding, 1536-well; active compounds read low; hit rate 0.49% among 340,000; in the data active means activity change below about -65%; inconclusive means mostly about -30% to -63%
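Steps: dispense buffer (Tris pH 8.0, NaCl 300 mM, TCEP 1 mM, BSA, Tween 20); add 5X protein mix (GST-E1A, His-CtBP, 125 nM each); pin 23 nL compound; 2 h at 37 °C, dark; add 5X beads (50 ug/mL); 1 h; read.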
Six1-Eya2 blk – inhibitors of human Six1/Eya2 interaction; AlphaScreen GST-Six1/His-Eya2 binding, biochemical; active compounds read low; activity change, % (no concentration beside the values); hit rate 0.56% among 360,000; AID 651725; in the data active means activity change below about -65%; inconclusive means mostly about -30% to -63%
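AlphaScreen with GST-Six1 and His-Eya2 (5X mix: 250 nM and 500 nM), glutathione donor and nickel acceptor beads; buffer 50 mM Tris pH 8.0, 300 mM NaCl, 1 mM TCEP; 1 h at 37 C in the dark.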
BAZ2B inh – blocks human BAZ2B; hit rate 4.4% among 360,000; Potency, µM (series often up to 114 µM), actives largely listed as inhibitors; AID 504333; AlphaScreen BAZ2B-H3K14Ac peptide displacement; further: nearly all actives have a fitted effect of over 60% in size
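Inhibition is scored as reduced AlphaScreen emission. The BAZ2B/b-H3(5-23)K14Ac complex (50 nM each) in PBS pH 7.4, 0.01% Tween-20 meets compound (up to 110 uM) for 30 min at RT before bead addition.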
HP1b binding inh – blocks HP1-beta chromodomain binding to methylated histone tails; P83916; AlphaScreen HP1-beta / biotin-H3K9me3 peptide binding; Potency, µM (top dose mostly 114 µM), hits mostly inhibitors; hit rate 0.56% among 390,000; further: nearly all actives have a fitted effect of over 70% in size
Target sequence (P83916 whole entry, looked up): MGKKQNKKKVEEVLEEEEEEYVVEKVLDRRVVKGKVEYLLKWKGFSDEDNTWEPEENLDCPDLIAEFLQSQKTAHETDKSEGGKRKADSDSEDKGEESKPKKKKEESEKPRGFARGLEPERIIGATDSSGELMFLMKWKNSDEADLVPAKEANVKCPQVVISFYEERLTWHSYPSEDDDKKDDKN
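HP1-beta protein (50 nM final) preincubated 30 min at room temperature with biotinylated H3(1-18)K9me3 peptide (50 nM) in PBS pH 7.4, 0.01% Tween-20, then compound added for 30 min. AlphaScreen streptavidin donor/nickel chelate acceptor beads (10 ug/mL final), 30 min dark, luminescence read.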
Hits are given with their value; 0 = inactive; ? = inconclusive; - = no result given; [ ] = remark or other dose. Unless noted, the call rests on the fitted dose curve; in most records, active means well fitted inhibition curve with a large enough effect; inconclusive means small, poorly fitted or top-dose-only effect; inactive means no such curve, though single readings can be large or run the other way.

SMILES	JMJD2A Tudor inh	G9a block	CtBP-E1A inh	Six1-Eya2 blk	BAZ2B inh	HP1b binding inh
CSCC[C@H](NC(=O)NCc1ccccc1F)C(=O)O	0	44.7µM	0	0	0	0
CC(C)(C)c1cc(NC(=O)C2(C)CCN2C(=O)C2(c3ccccc3)CCCC2)no1 (stereo unspecified)	-	-	0	0	-	-
CCC1=C(OC(=O)N(CC)CC)N2C(=O)OC(=NCC3CC3)[C@]2(Cc2ccccc2)[C@H]2C1=CC[C@H]1C(=O)N(c3ccccc3)C(=O)[C@H]12	0	0[12.7 µM]	0	0	0	0
COc1ccc(COC(=O)N/C=C/c2ccco2)cc1	0	50µM	0	0	0	0
CCOc1cc(NC(=O)Nc2ccc(F)cc2)c(OCC)cc1NC(=O)CC	0	0	-	0	0	0
CC1CSc2ccccc2NC1=S (stereo unspecified)	0	?	0	0	0	0
CC(=O)Oc1cccc(N2C(=O)c3cccc4c([N+](=O)[O-])ccc(c34)C2=O)c1	0	40µM	-	0	0	0
O=C(Oc1c(CN2CCOCC2)cc(Cl)c2cccnc12)c1ccccc1F	25µM	0	-91	-91	3.5µM	0
Cc1nn(CC(=O)NCc2ccc(N(C)C)cc2)c(=O)c2c(C)n(-c3ccc(Cl)cc3)nc12	0	0	-	-	0	0
CC(C)C(=O)NC(NC(=S)Nc1ccc(S(N)(=O)=O)cc1)C(Cl)(Cl)Cl (stereo unspecified)	0	50.1µM	0	0	0	0
CN1CCN(c2ncc3nc(-c4cccs4)c(=O)n(CCC#N)c3n2)CC1	-	0[0.501 µM]	-	-	-	-
O=C(/C=C/c1ccco1)NC(=S)NNC(=O)c1ccco1	0	11µM	0	0	0	0
CC(C)(C)n1nc2c(c1NC(=O)Cc1ccc(Cl)cc1)CS(=O)(=O)C2	0	0	0	0	0	0
O=C(O/N=C1\CCCCC1c1ccc([N+](=O)[O-])cc1[N+](=O)[O-])c1c(F)cccc1F (stereo unspecified)	45µM	40µM	?	?	?	0
COc1ccc(C(=O)NNC(=O)C(=O)N2CCCCC2)cc1OC	25µM	?	0	0	0	0
Cc1ccc(O)c(CP(=O)(c2ccccc2)c2ccccc2)c1	0	0	0	0	0	0
Cc1cccn2cc(CNS(=O)(=O)c3ccc4ccccc4c3)nc12	0	-	0	0	?	0
C=CCn1c(CC#N)nnc1N1CCOCC1	?	?	0	0	50µM	0
N#CC1(NC(=O)COC(=O)c2cc(O)c3ccccc3c2O)CCCCC1	25µM	4.5µM	0	0	50µM	?
O=C(NC1(O)C(=O)c2ccccc2C1=O)c1ccccc1	0	44.7µM	0	0	0	0
COc1ccc(NC(=O)Cn2c(=O)n(CCCC(=O)NCCc3ccc(C)cc3)c(=O)c3ccccc32)cc1Cl	0	0	-	-	0	0
CC1=C(C(=O)NCc2ccccn2)C2(CCC(C)CC2)OC1=O (stereo unspecified)	28µM	10µM	0	0	79µM	0
S=c1[nH]nc(COc2ccc(Cl)cc2)n1C1CCCCC1	0	?	0	0	0	0
COc1ccc(CCNCC(=O)Nc2ccc(C)c(S(=O)(=O)N(C)C)c2)cc1	0.79µM	14µM	0	0	50µM	?
O=C(NCCC1=CCCCC1)c1ccc2c(c1)sc1nc(-c3ccc(F)cc3)cn12	0	0	-	-	0	0
SMILES	JMJD2A Tudor inh	G9a block	CtBP-E1A inh	Six1-Eya2 blk	BAZ2B inh	HP1b binding inh
N#C/C(=N\O)c1nc2ccccc2[nH]1	56.2µM	0	0	0	?	0
Cc1noc(NS(=O)(=O)c2ccc(NC(=O)CC(C)C)cc2)c1C	0	0	0	0	0	0
CCCCN(CC)CCCNC(=S)Nc1ccc2nc(N3CCN(C)CC3)cc(C)c2c1	0	40µM	0	0	0	0
COc1ccc(-c2nc(-c3ccccn3)no2)cc1	0	-	0	0	0	0
COc1ccc(O[C@H]2C=C[C@@H](c3ccccc3)O[C@@H]2CO/N=C(\C)CCN2CCCCc3nc(C)c(C)cc32)cc1	-	40µM	-	-	?	-
O=S1OCCN1c1ccccc1 (stereo unspecified)	0	-	0	0	0	0
CN(C)c1cc2c3ccccc3n(C)c2cc1N	32µM	-	0	0	-	45µM
CC(=O)c1c(C)n([O-])c2cc(F)c(F)cc2[n+]1=O	0	0	0	0	0	0
COc1cc(C(=O)NNC(=S)NC(=O)/C=C/c2ccccc2)cc(OC)c1OC	0	31.6µM	0	0	0	0
CC1CN(C(=O)COC(=O)CSc2ccc(C(N)=O)cc2[N+](=O)[O-])CC(C)O1 (stereo unspecified)	0	0	0	0	0	0
CCOC(=O)c1cc2c(N)c(C(=O)c3cc(C#N)c(SC)nc3C)sc2nc1C	0	45µM	0	0	0	0
CC(=O)c1ccc(OC(=O)c2nc(-c3ccccc3)oc2C)cc1	0	56µM	0	0	?	0
Cc1ccc(S(=O)(=O)N2CCC(N3CCC(C)CC3)CC2)cc1	1.6µM	25µM	0	0	?	?
CC1CCN(C(=O)CCNS(=O)(=O)c2ccc(Br)cc2)CC1	0	0[12.7 µM]	0	0	0	0
COc1ccc(C(=O)CSC2=NS(=O)(=O)c3cc(Cl)ccc3N2)cc1	0	56µM	0	0	0	0
CC(Sc1nnc2n1CCCCC2)C(=O)Nc1ccc(S(N)(=O)=O)cc1 (stereo unspecified)	0	44.7µM	0	0	0	0
Cc1ccc2oc3c(c(=O)c2c1)C(c1cccs1)N(CCCN(C)C)C3=O (stereo unspecified)	0	39.8µM	0	0	0	0
O=C(N/N=C/c1ccc([N+](=O)[O-])o1)C1CCCC1	0	0[0.501 µM]	0	0	0	0
CC(=O)c1ccc(OCc2nnn(CC(=O)NS(=O)(=O)c3ccc(C)cc3)c2-c2ccccc2)cc1	-	-	0	0	-	-
Oc1ccc(Br)cc1/C=N/n1c(-c2ccccc2)n[nH]c1=S	?	-	-	0	?	0
CC(Sc1ccccc1)C(=O)Nc1ccc(N2CCOCC2)cc1 (stereo unspecified)	0	0	0	0	0	0
Cc1cc(Cl)ccc1NC(=O)CCn1nc(C)c2c(C)n(-c3ccccc3)nc2c1=O	0	0	-	-	?	0
COCCCNCCCCSc1ccc(Cl)cc1	10µM	3.5µM	0	0	?	?
Cn1cccc1C(=O)N1CCC[C@@]2(CCN(C(c3ccccc3)c3ccccc3)C2)C1	-	0[12.7 µM]	-	-	-	-
Cc1cc(/C=N/Nc2nc(N3CCOCC3)nc(N3CCOCC3)n2)c(C)n1-c1ccccc1	?	0	0	0	-	?
CCOc1ccc(NC2=NCC(=O)N2CCc2ccccc2)cc1	0	?	0	0	79µM	0
Nc1nc(Nc2ccccc2F)sc1C(=O)c1ccccc1	?	0[0.501 µM]	0	0	45µM	0
CCOC(=O)c1cc(C#N)c(SC(C)C(=O)NC2CCCCC2)nc1C (stereo unspecified)	0	0	-	0	0	0
Cc1ccc(C(=O)O)cc1N1C(=O)c2cccc3c([N+](=O)[O-])ccc(c23)C1=O	56µM	25µM	0	?	50µM	0
O=C(c1cccc(S(=O)(=O)N2CCN(c3ccccc3)CC2)c1)N1CCCCCCC1	0	0[0.501 µM]	0	0	0	0
